Among the data in ChEMBL document CHEMBL3988442, “University of Dundee, Small-Polar-MMV Screening Library” (2021) are Percent Effect values, retold here.

About 420 (0.61%) of roughly 69,000 compounds showed an effect of 50% or more. Many of the other results were omitted from the sample, so strong results are more common in it than they were.

This test concerns the target T1, Histidine--tRNA ligase (Leishmania infantum) (UniProt A4I591).
T1 sequence (whole entry): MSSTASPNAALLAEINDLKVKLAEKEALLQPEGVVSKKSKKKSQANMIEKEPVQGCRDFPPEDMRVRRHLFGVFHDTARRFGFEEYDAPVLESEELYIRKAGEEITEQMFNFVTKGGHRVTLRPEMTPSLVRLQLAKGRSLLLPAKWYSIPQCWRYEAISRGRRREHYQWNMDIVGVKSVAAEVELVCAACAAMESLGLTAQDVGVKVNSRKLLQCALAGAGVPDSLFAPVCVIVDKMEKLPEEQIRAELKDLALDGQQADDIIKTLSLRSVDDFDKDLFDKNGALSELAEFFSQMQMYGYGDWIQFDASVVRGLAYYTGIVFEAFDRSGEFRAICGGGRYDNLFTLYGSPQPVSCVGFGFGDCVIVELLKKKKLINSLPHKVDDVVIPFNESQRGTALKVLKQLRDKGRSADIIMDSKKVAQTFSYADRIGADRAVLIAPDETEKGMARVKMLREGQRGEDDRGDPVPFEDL
The test can be described thus: Leishmania infantum Histidine tRNA synthetase (LdHisRS). It counts as functional. Also noted: scale not given: in the data most compounds retested in dose-response had high values. As to conditions: 30 µM.
For the molecule `Cc1nnc(NCc2ccccc2Cl)c(C#N)c1C`, the Percent Effect was found to be 52.3%.
In the case of `CCC(=O)Nc1ccc2c(c1)C1(CCOCC1)CN2CCOC`, the Percent Effect worked out at 46%.
As for `Cn1ccc(NC(=O)Cc2cccc(F)c2)n1`, the Percent Effect was found to be 15.4%.
Consider `CCN(Cc1nc2c(cnn2C)c(=O)[nH]1)Cc1ccco1`, for which the Percent Effect turned out to be 15.7%.
In the case of `O=C1CC(c2cccc(Cl)c2)c2snc(C(=O)O)c2N1` (configuration not stated), the Percent Effect turned out to be 1.72%.
Under `Cn1cc(C(=O)N2C[C@@H]3CN(S(C)(=O)=O)CCO[C@@H]3C2)cn1` stands 7.55%; under `Cc1noc([C@H]2C[C@H]3OCC[C@H]3N(S(C)(=O)=O)C2)n1`, -20.2%; under `O=C(NCC1CC1)[C@H]1C[C@H]2OCC[C@H]2N(Cc2ccsc2)C1`, 0%.
As for `O=C([C@H]1COC[C@H]2CN(CC3CC3)C[C@H]21)N1CCOCC1`, the Percent Effect was 10.3%.
Under `O[C@@H]1C[C@@](CNCc2ccccn2)(COc2cccnc2)C[C@@H]1O` stands 12.2%; under `CCCOCC1CCN(C(=O)Cn2cccc(OC)c2=O)C1` (configuration not stated), 97.4%; under `CCc1cc(N2CCS(=O)(=O)CC2)n2nc(C)c(C)c2n1`, 13.3%.
Take `CNC1CCN(C2CCN(c3ccc(-c4ccco4)cc3)CC2)CC1`: the Percent Effect was found to be 42.1%.
For the molecule `c1ccc(Oc2nccc3occc23)c(CN2CCCCC2)c1`, the Percent Effect is 23.7%.
On to `Cc1cccc(NC(=O)c2[nH]nc(C(C)C)c2Br)n1`, for which the Percent Effect was 12.5%.
Under `CSc1ccccc1CN1C[C@@H]2CC[C@H](C1)N(CC1CC1)C2=O` stands 21.6%.
Under `CN1C[C@@H]2CN(C(=O)NCc3cccc(F)c3)CCC[C@]2(C(=O)O)C1` stands 6%.
Under `Cc1cccc(CN2C[C@@H]3COC[C@]3(CNC(=O)C3CC3)C2)c1` stands 11.9%; under `Cc1noc(C)c1C(=O)N1CCC(Nc2cccnn2)CC1`, 60.5%.
As to `O=C(NCc1cccnc1)[C@H]1CC[C@@H]2[C@@H](CCN2c2ncccn2)O1`, the Percent Effect worked out at 7%.
Under `c1ccc(-n2ncc(CNCC3CCCN3c3cccnn3)n2)cc1` (configuration not stated) stands 65.2%; under `Cc1nc(CN2CCCC2c2noc(C3CC3)n2)nc2ccccc12` (configuration not stated), 42.2%; under `O=C(c1cnccn1)N1CCN2C[C@H](OCC3CC3)C[C@H]2C1`, 15.1%.
To `CC1=N[C@@]2(CC[C@@H]3CN(S(=O)(=O)N(C)C)C[C@@H]32)C(=O)N1CC(C)C` belongs 9.02%; to `Cc1cc(-c2c(C)c(-c3cnn(C)c3)nc(N)c2C#N)oc1C`, 22.4%.
On to `O=C1NCCO[C@H]2CN(C(=O)Cc3ccco3)CC[C@@H]12`, for which the Percent Effect was found to be 18%.
Turning to `COCc1nc2cc3c(cc2c(=O)o1)OCCCO3`, the Percent Effect stood at 15.7%.
To `Cc1ncsc1CN1C[C@@H]2CCCO[C@@H]2[C@H](N(C)C(C)C)C1` belongs 14%; to `CCc1ccc(C(=O)NCCNc2ncccn2)cc1`, 2.63%.
To `COc1ccccc1N1CCC(CNCc2cccc(OC)c2OC)C1` (configuration not stated) belongs 59.5%.
Consider `COC[C@@H]1CC[C@H]2[C@H](CCN2C(=O)c2ccncc2F)O1`, for which the Percent Effect amounted to 22.6%.
Under `CN1CCN(Cc2nnc(C3CCN(C(CO)CO)CC3)n2C)CC1` stands 80.7%; under `CN1C(=O)[C@H]2CC[C@@H]1CN(c1ncnc3ccsc13)C2`, 19.8%; under `Cc1nc2ccccc2nc1CN(C)CC1CCCN1c1cccnn1` (configuration not stated), 34.7%.
Under `O=C(NC[C@@]1(COc2cnccn2)C[C@@H](O)[C@@H](O)C1)C1CCCC1` stands 18.9%; under `CC(C)n1nc2c(cc1=O)CN(Cc1nc(-c3ccco3)no1)CC2`, 2.67%.
On to `CN(C)C(=O)[C@H]1C[C@@H]2CCN(C3CCOCC3)C[C@@H]2O1`, for which the Percent Effect is 11.1%.
Under `Cc1cccc(CN2C[C@@H]3COC[C@]3(CNC(=O)C3CCC3)C2)c1` stands 17.8%.
Under `O=c1[nH]nc(-c2cccs2)c2sc(N3CCOCC3)nc12` stands 11.9%; under `Cn1cc(NS(=O)(=O)c2ccc(OC(F)(F)F)cc2)ccc1=O`, 82%; under `COc1ccc2c(c1)CC(NCc1cccc(CO)c1)CC2` (configuration not stated), 15.4%.
Regarding `O=C1C[C@H]2[C@@H](CCN2C(=O)c2ccc[nH]2)N1CCN1CCCC1`, the Percent Effect is 8.06%.
Under `FC1(F)CCN(Cc2ccncc2)CC12CCN(c1cccnc1)C2` (configuration not stated) stands 19.1%.
For `CN(C)CCn1c(=O)oc2ccc(NC(=O)N3CCCCCC3)cc21`, the Percent Effect turned out to be 59.8%.
Consider `CN(C)c1nc(CNC(=O)Nc2cccc([S+](C)[O-])c2)cs1` (configuration not stated), for which the Percent Effect stood at 27.1%.
Under `CN1CCO[C@@H]2CN(C(=O)Cc3cccs3)CC[C@@H]2C1` stands 2.73%; under `O=C1CC(c2ccc(C(=O)O)cc2)c2ncn(-c3ccccc3Cl)c2N1` (configuration not stated), 45%.
Under `CN(Cc1nc(N)c2ccccc2n1)CC1CCCN1c1cccnn1` (configuration not stated) stands 21.3%; under `c1cnc(N2C[C@H]3CCN(c4cccnc4)C[C@H]3C2)nc1`, 23.1%.
In the case of `CN(Cc1cccnc1)[C@@H]1CN(Cc2ccccn2)[C@@H]2CCCO[C@H]12`, the Percent Effect was 8.33%.
Under `O=C(c1cc(-c2ccco2)nc2c(Cl)cccc12)N1CC[C@H]2CNC[C@H]21` stands 40%; under `COc1ccc(C)cc1CN1CCn2cccc2C1C` (configuration not stated), 42%; under `CC1=C(C#N)C(=O)N(C)C(=O)/C1=C\C1=Cc2ccccc2OC1`, 92.1%.
To `Cc1nc(CN(C)CC2CCCN2c2cccnn2)nc2ccccc12` (configuration not stated) belongs 74.4%.
Regarding `CNC(=O)[C@H]1C[C@@H]2CN(C(=O)c3ccco3)C[C@@H]2N1S(C)(=O)=O`, the Percent Effect was 17%.
With `Cc1ccc(OCCC(=O)NC2CC(=O)N(C)C2)cc1C` (configuration not stated), the Percent Effect was found to be 12.7%.
Take `Cn1nc2c(cc1=O)CN(c1ncnc3ccsc13)CC2`: the Percent Effect came out at 100%.
